Screening data: PubChem, National Center for Advancing Translational Sciences (NCATS)
Sampled rows, rich in hits. Any-hit rate of the full collection: about 19%.
HT1080NT lethal = kills 2HG-producing HT-1080-NT fibrosarcoma cells; Potency, µM (titrated, usually from 46.1 µM), without a hit: at the highest dose activity, negative = less viability, actives largely listed as cytotoxic; hit rate 1.6% among 360,000; HT-1080-NT fibrosarcoma viability, CellTiter-Glo ATP luminescence, 48 h;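 further: NT is the 2HG producing partner of a matched IDH1 knockdown line; potency means the concentration at half of the fitted maximal effect; 0% = DMSO-treated cells and -100% = media-only wells without cells; nearly all actives have a fitted effect of over 55% in size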
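750 cells/well, RPMI + 5% FBS; 2 h settle, compound pin-transfer, 48 h at 37 degrees C. CellTiter-Glo 10 min RT, luminescence. Normalized to DMSO and media-only wells.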
HT1080 IDH1KD tx = kills HT-1080 cells with IDH1 knockdown. HT-1080 IDH1 knockdown viability, ATP luminescence, 48 h. Potency, µM (series often up to 46.1 µM), inactives show at the highest dose activity, negative = toxicity, most hits filed as cytotoxic. hit rate 2% among 360,000;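 further: potency means the concentration at half of the fitted maximal effect; 0% = DMSO wells and -100% = cell-free medium wells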
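Using the IDH1-knockdown HT-1080 line run in the same batch and compound series as the NT line, viability after 48 h at 37 °C was determined by CellTiter-Glo luminescence and expressed as % activity.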
TDP1 cell CPT = growth inhibition of DT40 Tdp1-/-;hTDP1 cells with camptothecin (screen for TDP1 inhibitors); chicken DT40 Tdp1-/-;hTDP1 cells + 20 nM CPT, ATP luminescence, 48 h; Potency, µM (series often up to 46.2 µM), inactives show at the top dose activity change, negative = growth inhibition, most hits filed as inhibitors; hit rate 12% among 420,000; further: potency means the concentration at half of the fitted maximal effect; nearly all actives have a fitted effect of over 55% in size
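Chicken DT40 Tdp1-/- cells stably complemented with human TDP1 were seeded at 400 cells/well in medium containing 20 nM camptothecin, exposed to pin-transferred compounds, and grown at 37 °C for at least 48 hr. Viability was read as ATP luminescence.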
TDP1 cell noCPT = qHTS for Inhibitors of human tyrosyl-DNA phosphodiesterase 1 (TDP1): qHTS in cells in absence of CPT. hit rate 15% among 420,000. DT40 Tdp1-/- hTDP1 cells, no CPT, ATP luminescence, 48 h. Potency, µM (highest dose often 46.2 µM), for inactives: at the top dose activity change, negative = growth inhibition, actives largely listed as inhibitors; further: potency means the concentration at half of the fitted maximal effect; nearly all actives have a fitted effect of over 55% in size
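Compound effects on proliferation are scored in DT40 Tdp1-/-;hTDP1 cells in the absence of CPT. ATP levels (CellTiter-Glo luminescence) are recorded after a ≥48 hr, 37 °C incubation.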
IL1B secr inh = blocks inflammasome-driven IL-1 beta release | AID 743279 | activity change, % at 57.5 µM | hit rate 4.7% among 360,000 | THP-1 LPS/ATP IL-1B secretion, AlphaLISA, 16 h; active compounds read low; in the data active means activity change below about -50%; inconclusive means mostly about -30% to -49%
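Secreted IL-1B measured by AlphaLISA bead assay after 16 h compound exposure of THP-1 cells; compounds (final up to 57.5 uM) added 1 h before LPS (250 ng/mL) and ATP (1.25 mM) stimulation; lower signal means less secretion.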
Starred values were filed as active, the others as inactive; ? = inconclusive; . = not tested or not shown; [ ] = remark or other dose. Unless noted, the call rests on the fitted dose curve; in most records, active means well fitted curve in the direction sought with a large enough effect; inconclusive means small, poorly fitted or top-dose-only effect, or another doubt; inactive means no such curve, though single readings can be large; an effect the other way counts as inactive or inconclusive. Unless noted, on the % scale 0 is the no-effect control and ±100 the full control effect.

SMILES | HT1080NT lethal | HT1080 IDH1KD tx | TDP1 cell CPT | TDP1 cell noCPT | IL1B secr inh
COCCCNC(=O)CSc1nc2cc3c(cc2c(=O)n1CCCCCC(=O)NCc1ccc2c(c1)OCO2)OCO3 | . | . | 3% | 2% | .
COc1ccc(CSc2nnnn2C)cc1[N+](=O)[O-] | 2% | -7% | 10% | -1% | 22
CN(CC(=O)Nc1cccc(Cl)c1)S(=O)(=O)/C=C/c1ccccc1 | -27% | -7% | -28% | ? | ?
CCOc1ccc(NC(=O)c2cc3c(=O)n(C)c4ccccc4c3n2C)cc1 | 14% | 24% | 8.2µM* | 16µM* | 10
Cc1ccccc1NC(=O)C(C#N)Cc1cccnc1 (stereo not drawn) | 6% | 5% | -3% | 5% | 13
CCN(CC)S(=O)(=O)c1ccc(C(=O)OCn2nnc3ccccc3c2=O)cc1 | 16% | 14% | -21% | -5% | -18
CNCc1ccccc1Sc1cccc(O)c1 | -1% | -1% | 0% | ? | ?
Cc1ccc([C@H]2C[C@@H](n3cc(-c4ccc(F)cc4)nn3)[C@H](O)CN2C(=O)c2cccs2)cc1 | -19% | -10% | 18µM* | 15µM* | -6
COc1cc(NC(=O)CCc2c(C)nn(-c3ccc4nncn4n3)c2C)cc(OC)c1OC | . | . | -3% | -23% | .
Cc1cc(N2CCC(C)CC2)nc(-c2ccccc2O)n1 | -2% | -1% | -25% | -16% | 3
CCc1ccc2nc(N(CCCN(C)C)C(=O)c3ccc(S(=O)(=O)N(C)C4CCCCC4)cc3)sc2c1 | ? | 23µM* | 16µM* | ? | -61*
Cc1ccccc1CN1C2=NCCN2c2ccccc21 | -9% | 10% | ? | ? | -5
O=C(NN=C1CCC(c2ccccc2)CC1)c1cc2c(s1)CCCC2 (stereo not drawn) | 5% | 9% | -8% | -23% | 2
Cc1ccc(-c2nc(SCCOc3ccccc3C)n3[nH]c(=O)cc3n2)cc1 | . | . | 23µM* | 26µM* | .
CCCCOc1ccc(/C=C(\C#N)C(=O)NC2CC2)cc1 | 1% | 15% | ? | 29µM* | -17
CCCCCn1c(CCNC(=O)c2cccc(C)c2)nc2ccccc21 | . | . | 21µM* | 18µM* | .
CSc1nc2[nH]c(=O)n(O)c(=O)c2n1Cc1ccccc1 | ? | ? | ? | 18µM* | -9
CCCN1CCN(CCCNC(=O)C2CCCN(c3nc4ccc(OCC)cc4s3)C2)CC1 (stereo not drawn) | 12% | 3% | -8% | -1% | 9
Cc1cc(NC(=O)CSc2nc(C(C)C)nc3ccccc23)no1 | ? | 16µM* | ? | ? | -18
O=C(NCc1ccccc1)NC(=O)c1ccncc1 | 2%[9.24 µM] | -5% | -6% | -25% | 0
Cc1ccc(NC(=O)C2(C)CCCN2C)cc1C (stereo not drawn) | 12% | ? | -1% | -2% | 15
CCCCCCCCN1C(=O)[C@H](CC(=O)NCCCCc2ccccc2)C[C@@]2(C(=O)OC)CCCCC=C12 | ? | ? | ? | ? | -15
COc1ccc(C(=O)C[n+]2cccc3cc(OC)ccc32)cc1 | -16% | -9% | ? | 21µM* | -1
Cc1c(C(=O)NCc2cccnc2)sc2nc(-c3ccccc3)cn12 | . | . | -10% | 16µM* | 5
CCN1CCn2c3c(c4cc(Cl)ccc42)CCCC31 (stereo not drawn) | -29% | ? | ? | ? | -10
SMILES | HT1080NT lethal | HT1080 IDH1KD tx | TDP1 cell CPT | TDP1 cell noCPT | IL1B secr inh
COc1cc(NC(=O)c2cccc3c2C(=O)N(C2CCCCC2)C3)cc(OC)c1OC | -12% | ? | 23µM* | 7.3µM* | -60*
Cc1ccc(-n2ncc(C(=O)NCc3ccccc3C)c2-n2cccc2)cc1 | . | . | ? | 23µM* | .
CN1C(=O)C(C)(C)c2cc(S(=O)(=O)NCc3ccc(C(=O)Nc4ccc(Cl)cc4)cc3)ccc21 | . | . | 18µM* | 13µM* | .
O=C(NNc1nc(=O)c2cccnc2s1)c1ccccc1O | -27% | ? | 0.0052µM* | 0.016µM* | 118
COc1ccc(OC)c(CCNC(=O)C(C)n2nc(C)c3c(C)n(-c4ccccc4)nc3c2=O)c1 (stereo not drawn) | -1% | -13% | ? | ? | 0
O=C1NC[C@@H](CCCCN2C[C@H](Cc3ccccc3)N(CCC3CCCCC3)C(=O)C2=O)N(CCc2ccccc2)C1=O | ? | ? | ? | ? | -51*
COc1ccc(Cl)cc1NC(=O)c1cc(-c2ccccc2O)n[nH]1 | -2% | -3% | ? | 15µM* | -12
CCn1c(/C=C/c2cc[n+](C)cc2)nc2ccccc21 | 6% | 8% | -16% | -4% | -13
COc1cccc(Cn2c(=O)c(C)nc3cnc(Oc4cccc(Cl)c4)nc32)c1 | . | . | -33% | 23µM* | .
Cn1nc(-c2ccc(Cl)cc2)c2cc(C(=O)N3CCCC3)sc21 | -2% | -3% | 18µM* | 23µM* | -16
Nc1c(N(Cc2ccco2)C(=O)c2ccccc2F)c(=O)[nH]c(=O)n1Cc1ccccc1 | 2% | 2% | 10% | -6% | 6
COC(=O)[C@]12CCCCC=C1N(Cc1ccc3c(c1)OCO3)C(=O)[C@H](CC(=O)NCCc1ccccc1OC)C2 | ? | 12µM* | 23µM* | 18µM* | .
Brc1ccc(-c2nc3ccccn3c2Nc2ccc3c(c2)OCCO3)o1 | . | . | 26µM* | ? | .
Cc1ccc2nc(-c3ccc(Cl)c(NC(=O)c4cccc([N+](=O)[O-])c4C)c3)oc2c1 | . | . | ? | 4% | .
CSCCC(NC(=O)c1ccccc1Cl)C(=O)Nc1ccncc1 (stereo not drawn) | 3% | 2% | 7% | -23% | 8
CC(=O)N1N=C(c2ccc(C)cc2)OC1c1ccc(Br)cc1 (stereo not drawn) | -12% | -10% | 5% | -29% | -69*
Cc1nc2cnc(N(C)C)nc2n(Cc2cccs2)c1=O | . | . | -14% | -29% | .
